In PubChem BioAssay (EPA / NIEHS):
Results filed as inconclusive are left out. Active and inactive are the calls of the source. Rule for the calls: active = hit-call score of the fitted dose curve at least 0.9, where 1 is the maximum; inconclusive = response in the unintended direction; inactive = score below 0.9.

These molecules were tested against Androgen receptor (Homo sapiens) (UniProt P10275) (assay: ATG_AR_TRANS: Attagene TRANS-FACTORIAL HepG2 Assay for human Androgen Receptor (AR) (AID 2282973)). Details: HepG2 Attagene TRANS-FACTORIAL AR reporter transcription.
Chain of Androgen receptor (Homo sapiens) (P10275 whole entry, looked up, the tested form may be a part): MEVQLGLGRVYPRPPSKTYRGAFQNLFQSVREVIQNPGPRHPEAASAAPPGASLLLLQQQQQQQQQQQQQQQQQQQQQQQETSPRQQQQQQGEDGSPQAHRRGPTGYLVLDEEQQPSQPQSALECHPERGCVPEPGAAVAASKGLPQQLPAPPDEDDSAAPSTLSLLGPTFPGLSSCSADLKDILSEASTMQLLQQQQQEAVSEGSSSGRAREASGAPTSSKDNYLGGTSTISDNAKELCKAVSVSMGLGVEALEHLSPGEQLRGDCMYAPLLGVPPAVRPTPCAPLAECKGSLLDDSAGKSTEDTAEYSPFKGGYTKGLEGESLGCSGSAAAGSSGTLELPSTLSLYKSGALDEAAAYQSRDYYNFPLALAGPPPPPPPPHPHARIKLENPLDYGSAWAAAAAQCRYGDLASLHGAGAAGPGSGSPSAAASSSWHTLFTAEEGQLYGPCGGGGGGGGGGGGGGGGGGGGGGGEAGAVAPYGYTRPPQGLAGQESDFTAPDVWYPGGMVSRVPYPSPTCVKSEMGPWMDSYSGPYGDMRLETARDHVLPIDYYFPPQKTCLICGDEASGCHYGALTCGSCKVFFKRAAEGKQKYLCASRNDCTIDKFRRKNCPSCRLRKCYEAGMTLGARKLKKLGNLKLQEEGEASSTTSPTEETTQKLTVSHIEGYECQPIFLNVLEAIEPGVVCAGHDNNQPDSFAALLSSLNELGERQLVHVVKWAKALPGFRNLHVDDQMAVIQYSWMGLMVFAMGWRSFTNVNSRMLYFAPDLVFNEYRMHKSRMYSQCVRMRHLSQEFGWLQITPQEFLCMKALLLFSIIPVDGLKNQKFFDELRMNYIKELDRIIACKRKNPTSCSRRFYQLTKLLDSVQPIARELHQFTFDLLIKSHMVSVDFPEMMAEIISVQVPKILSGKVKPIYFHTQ
How it was run: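 Readout is reporter transcript abundance, quantified by fluorescent RT-PCR products separated on capillary electrophoresis. Human HepG2 liver cells carried transiently transfected NR-Gal4 chimera plus GAL4-UAS reporter constructs and were dosed for 24 h; activity scored upward versus DMSO.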

outcome, inactive:
CC(=O)O[C@H]1C[C@@H]2CC[C@@]1(C)C2(C)C, O=c1cc(-c2ccccc2)oc2ccc3ccccc3c12, CCN(CC)c1ccc2c(c1)Oc1cc(N(CC)CC)ccc1C21OC(=O)c2ccccc21, CCCCCCCCSCCO, O=C1Cc2ccccc2N1c1c(Cl)cccc1Cl, FC(F)(F)C(F)(F)C(F)(F)Br, COc1ccc(C(C)=O)cc1, CC(C)(C)c1n[nH]c(=O)n(N)c1=O, CCc1cccc(C)c1N(C(=O)C(=O)O)C(C)COC (stereo not drawn), O=C(OC(=O)C(F)(F)C(F)(F)F)C(F)(F)C(F)(F)F, CCCC(=O)c1cc(O)c(O)cc1O, CC(=O)CC(C)(C)O, OCCN(CCO)c1cccc(Cl)c1, O=C(O)c1cc(Cl)cc([N+](=O)[O-])c1Cl, N=C1C=CC(=C(c2ccc(N)cc2)c2ccc(N)cc2)C=C1, c1ccc2cc(Nc3ccc(Nc4ccc5ccccc5c4)cc3)ccc2c1, CCCCCCCCCCCCCCCCCC[N+](C)(C)Cc1ccccc1, CC1CNCC(C)O1 (stereo not drawn)
